Whole data set: some 33,000 sequences, median “e-score” near -0.05, cut for the highest 2% near 0.38. The sample holds the highest values, similar sequences and a random draw of the others, so the mix is not that of the screen.
Target: T1, SIX1-Q177R homeodomain (human, UniProt Q15475 108-198, Q177R)
T1 sequence: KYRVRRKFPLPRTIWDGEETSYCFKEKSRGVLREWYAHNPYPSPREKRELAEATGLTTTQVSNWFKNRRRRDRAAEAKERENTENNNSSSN
Assay: universal protein binding microarray; Universal all-10-mer PBM (8x60K, AMADID 030236), 300 nM GST-tagged protein, Alexa Fluor 488 anti-GST; buffer, salt, pH and temperature not stated (as in Berger); high values mean tight binding
Settings: protein: ivt; tags: N-terminal GST; dsDNA, one strand shown
How it was run: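 GST-tagged homeodomains were made by in vitro transcription/translation and quantified by anti-GST western blot against a recombinant GST standard curve. They were applied in duplicate at 300 nM final concentration to universal 'all 10-mer' protein binding microarrays (8×60K format). Binding was quantified as 8-mer E-scores with the Universal PBM Analysis Suite.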

Point of comparison: AATCGTGT, binding signal 0.369 ± 0.0106 E-score. Against it:
- CACCACGC — lower, 0.2817 ± 0.00156 E-score
- ATTCGGGG — lower, 0.1763 ± 0.00138 E-score
- GTCGACAC — higher, 0.4143 ± 0.00159 E-score
- ATCGACAC — higher, 0.436 ± 0.0239 E-score
- ATCGACTC — lower, 0.201 ± 0.019 E-score
- CTCGACAC — higher, 0.419 ± 0.0214 E-score
- CTCGACCC — lower, 0.182 ± 0.0618 E-score
- ATCGACCC — lower, 0.163 ± 0.0642 E-score
- CTCGGCAC — lower, 0.194 ± 0.0445 E-score
- GTCGAAAC — lower, 0.182 ± 0.0154 E-score
- CACGCCTG — lower, 0.202 ± 0.0125 E-score
- CCCCTCCA — lower, 0.195 ± 0.0175 E-score
- ACATGACA — lower, 0.179 ± 0.0207 E-score
- ATGCCAAG — lower, 0.162 ± 0.0414 E-score
- GTGGGGTA — lower, 0.278 ± 0.0225 E-score
- GGTTTAAC — lower, 0.1932 ± 0.000396 E-score
- CAGTGTCG — higher, 0.444 ± 0.0154 E-score
- AAGTGTCG — within error, 0.384 ± 0.00583 E-score
- AAGTGTGG — lower, 0.169 ± 0.00659 E-score
- AAGGGTCG — lower, 0.188 ± 0.0266 E-score
- CAGTCACA — lower, 0.1706 ± 0.000283 E-score
- CAGTGTCA — higher, 0.4579 ± 0.00161 E-score
- CAGTGTCC — within error, 0.374 ± 0.0168 E-score
- CCTCGACA — lower, 0.218 ± 0.00226 E-score
- CCGACTCG — lower, 0.159 ± 0.0511 E-score
- GGGGTCGA — lower, 0.298 ± 0.0393 E-score
- TAGCGACA — lower, 0.172 ± 0.00519 E-score
- AGGGGTCA — lower, 0.28 ± 0.00906 E-score
- CACCCGTG — within error, 0.3705 ± 0.00306 E-score
- GTTTCACA — lower, 0.161 ± 0.0356 E-score
- ACCAGTAC — lower, 0.151 ± 0.0205 E-score
- GGTGCGTA — lower, 0.161 ± 0.0186 E-score
- CGTACTCC — lower, 0.221 ± 0.003 E-score
- CGTACCCC — lower, 0.24 ± 0.0402 E-score
- CGTACACA — lower, 0.268 ± 0.0421 E-score
- TGTACACA — within error, 0.353 ± 0.00919 E-score
- AGTACACG — higher, 0.4259 ± 0.00113 E-score
- GGTACACA — lower, 0.322 ± 0.0315 E-score
- CGTACACC — higher, 0.483 ± 0.00107 E-score
- AGTACACA — lower, 0.253 ± 0.0191 E-score
- GGCACACC — within error, 0.351 ± 0.0301 E-score
- CGTACACG — higher, 0.405 ± 0.0112 E-score
- GGTACACC — higher, 0.4848 ± 0.00354 E-score
- CACTTCAA — lower, 0.265 ± 0.016 E-score
- AAACCCCT — lower, 0.178 ± 0.0353 E-score
- GTATCTGA — lower, 0.236 ± 0.00609 E-score
- CGGATACA — lower, 0.294 ± 0.0106 E-score
- CCCGCGCA — lower, 0.176 ± 0.0199 E-score
- CCCCCCAG — lower, 0.162 ± 0.0223 E-score
- AGTACAAG — lower, 0.205 ± 0.0236 E-score
- AGTACCCC — lower, 0.2867 ± 0.00256 E-score
- AGTACACT — within error, 0.406 ± 0.0266 E-score
- AGTACACC — higher, 0.4815 ± 0.00102 E-score
- CACGCTCA — lower, 0.155 ± 0.038 E-score
- CTAGCACC — lower, 0.203 ± 0.0347 E-score
- GTATCGGA — lower, 0.2544 ± 0.00158 E-score
- ACACGGTG — higher, 0.438 ± 0.00996 E-score
- ACACGGCG — within error, 0.359 ± 0.00453 E-score
- ACACGGTA — within error, 0.385 ± 0.0298 E-score
- ACCCGGTA — lower, 0.236 ± 0.00419 E-score
- ATACGGTG — lower, 0.276 ± 0.0116 E-score
- ACACGGTC — higher, 0.4128 ± 0.00131 E-score
- GCACGGTA — lower, 0.165 ± 0.0341 E-score
- ACGGGAGT — lower, 0.186 ± 0.00625 E-score
- ACTCCACC — lower, 0.275 ± 0.00877 E-score
- CGTGCACG — lower, 0.17 ± 0.0561 E-score
- CACCGTGC — lower, 0.3272 ± 0.00251 E-score
- ACCACTAC — lower, 0.178 ± 0.00318 E-score
- CTCCCGGC — lower, 0.152 ± 0.0261 E-score
- ACCCCTAC — lower, 0.294 ± 0.0164 E-score
- AGGGGTAA — lower, 0.224 ± 0.0133 E-score
- AGTGGTGC — lower, 0.2454 ± 0.00132 E-score
- GTTTAAAC — lower, 0.3445 ± 0.00099 E-score
- GGGTAACA — lower, 0.281 ± 0.0312 E-score
- GTGTGAGA — lower, 0.291 ± 0.0156 E-score
- GTGAAATA — lower, 0.172 ± 0.00835 E-score
- ATGTAACA — lower, 0.2716 ± 0.000905 E-score
- GTGTAAGA — higher, 0.411 ± 0.0296 E-score
- GTGTAAAC — higher, 0.445 ± 0.018 E-score
- GGGTAAAC — lower, 0.193 ± 0.00601 E-score
- GGGTAATA — lower, 0.264 ± 0.00387 E-score
- GTGTAACA — higher, 0.445 ± 0.00891 E-score
- CCCTAAGA — lower, 0.276 ± 0.0324 E-score
- GTGTAATA — higher, 0.451 ± 0.00861 E-score
- ACATAGTG — lower, 0.19 ± 0.00926 E-score
- ACCCTGCT — lower, 0.19 ± 0.00245 E-score
- CACGCGAG — lower, 0.27 ± 0.0228 E-score
- CCCGCCGG — lower, 0.245 ± 0.0587 E-score
- CCAAGCGG — lower, 0.162 ± 0.00467 E-score
- AACGTACA — lower, 0.185 ± 0.0191 E-score
- GTATCGTA — lower, 0.18 ± 0.0138 E-score
- AGTCGCGA — lower, 0.189 ± 0.03 E-score
- CACTCCTC — lower, 0.201 ± 0.00344 E-score
- GTGTAAAA — within error, 0.401 ± 0.049 E-score
- GTGTGAAA — within error, 0.356 ± 0.00667 E-score
- GGATCCCA — lower, 0.235 ± 0.0247 E-score
- CTTGACCC — lower, 0.201 ± 0.00951 E-score
- CTTGACAC — higher, 0.42915 ± 0.000184 E-score
- ATTGACTC — lower, 0.162 ± 0.0495 E-score
- ATTGACAC — higher, 0.438 ± 0.0129 E-score
- CTTGATAC — lower, 0.195 ± 0.0457 E-score
- ATTGACCC — lower, 0.167 ± 0.0261 E-score
- CAGCGTTA — lower, 0.187 ± 0.0162 E-score
- AGATGACA — lower, 0.1652 ± 0.000311 E-score
- CACCCACA — within error, 0.365 ± 0.00539 E-score
- CCCTTAAC — lower, 0.152 ± 0.0479 E-score
- GAATACCC — lower, 0.159 ± 0.00629 E-score
- AAATACAC — within error, 0.403 ± 0.0413 E-score
- GAATACAC — higher, 0.408 ± 0.0236 E-score
- CAATACAC — within error, 0.371 ± 0.0193 E-score
- CAAAATAC — lower, 0.162 ± 0.0251 E-score
- CCCTTAGG — lower, 0.175 ± 0.00592 E-score
- CACCCGAG — lower, 0.297 ± 0.0235 E-score
- ACCAGTGG — lower, 0.189 ± 0.0039 E-score
- CCCCAAGG — lower, 0.218 ± 0.0124 E-score
- ACCTGGGG — lower, 0.21 ± 0.0103 E-score
- CACGCCGG — lower, 0.287 ± 0.0131 E-score
- GGTTAACA — lower, 0.224 ± 0.0235 E-score
- TGTTAACA — within error, 0.389 ± 0.043 E-score
- TCTTAACA — lower, 0.202 ± 0.0606 E-score
- CCCTAGTC — lower, 0.167 ± 0.0143 E-score
- ACGCCTCA — lower, 0.165 ± 0.0291 E-score
- CCACCTCC — lower, 0.159 ± 0.00267 E-score
- GCACCTCA — lower, 0.162 ± 0.0144 E-score
- ACACCTCG — higher, 0.453 ± 0.00735 E-score
- CACCCTCG — within error, 0.349 ± 0.0215 E-score
- ACACCTCA — higher, 0.452 ± 0.0073 E-score
- ATACCTCC — lower, 0.231 ± 0.0309 E-score
- ACTCCTCT — lower, 0.174 ± 0.0278 E-score
- ACCCCTCT — lower, 0.304 ± 0.0038 E-score
- ACACCTCT — higher, 0.467 ± 0.0079 E-score
- ACCCCTCG — lower, 0.3069 ± 0.00276 E-score
- ACACCTCC — higher, 0.4719 ± 0.000629 E-score
- ACCCGATA — lower, 0.237 ± 0.00872 E-score
- CACCGAGG — lower, 0.2466 ± 0.00166 E-score
- CACCAATC — lower, 0.287 ± 0.00449 E-score
- GAAGGACA — lower, 0.176 ± 0.0303 E-score
- AACGAGTG — lower, 0.189 ± 0.0329 E-score
- CCCCCTGA — lower, 0.277 ± 0.0278 E-score
- CCCCCAGG — lower, 0.213 ± 0.0301 E-score
- CACCTGCG — lower, 0.26 ± 0.0138 E-score
- ACTTCTAC — lower, 0.182 ± 0.0104 E-score
- CACGGGAC — lower, 0.163 ± 0.0415 E-score
- CCCCTCAA — lower, 0.161 ± 0.0276 E-score
- CACTCAAG — lower, 0.264 ± 0.00106 E-score
- CGACTCCA — lower, 0.275 ± 0.014 E-score
- CCCCTCCG — lower, 0.2736 ± 0.00272 E-score
- CACTAGGC — lower, 0.221 ± 0.00293 E-score
- CCCCTTAC — lower, 0.245 ± 0.00846 E-score
- AACACTGA — within error, 0.35 ± 0.0172 E-score
- AACACTAA — lower, 0.336 ± 0.0111 E-score
- CACACTGA — lower, 0.208 ± 0.0349 E-score
- GACACTAA — the same, 0.369 ± 0.00967 E-score
- GACACTGA — higher, 0.403 ± 0.0214 E-score
- TACACTGA — higher, 0.394 ± 0.0104 E-score
- CACACTGC — lower, 0.258 ± 0.0222 E-score
- AACACTGC — within error, 0.375 ± 0.0233 E-score
- TACACTAA — within error, 0.381 ± 0.0182 E-score
- CACACTGG — lower, 0.264 ± 0.0213 E-score
- GACACTGC — higher, 0.4326 ± 0.00138 E-score
- AACTCCCG — lower, 0.181 ± 0.0506 E-score
- ACTGGTAC — lower, 0.192 ± 0.00471 E-score
- CCCCCCGA — lower, 0.314 ± 0.0156 E-score
- CACTACGG — lower, 0.188 ± 0.0252 E-score
- CGAGGAAC — lower, 0.197 ± 0.0457 E-score
- CCGATCCC — lower, 0.221 ± 0.00253 E-score
- TACTCCAA — lower, 0.198 ± 0.0212 E-score
- CACTGTGC — lower, 0.204 ± 0.00431 E-score
- CACAGGTG — lower, 0.307 ± 0.0159 E-score
- CACACTTA — lower, 0.204 ± 0.00443 E-score
- AACACTTA — within error, 0.328 ± 0.0332 E-score

Reference: article PMC10668032, “Altered binding affinity of SIX1-Q177R correlates with enhanced WNT5A and WNT pathway effector expression in Wilms tumor”
